Source: PubChem BioAssay (EPA / NIEHS)
Several values for one entry are separate records, joined by “and”; a condition that tells them apart may be missing. Equal values may be shown once. Where a structure was tested more than once in an assay, its records may differ in their call. Activity calls are given as the source filed them. The calls were made as follows: active = hit-call score of the fitted dose curve at least 0.9, where 1 is the maximum; inactive = score below 0.9.

How the values were obtained:
[1] = ATG_CRE_CIS: Attagene CIS-FACTORIAL HepG2 Assay for human cAMP Responsive Element (CRE) binding protein 3 (AID 2282926); conditions: HepG2 CRE cis-reporter, Attagene multiplexed mRNA; actives raise or lower the signal
Outline: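 Assay format: transient reporter transfection of HepG2, 24 h treatment, total RNA isolation with DNase I step. Reporter abundance read by fluorescence after PCR and capillary separation; DMSO-normalised gain or loss fitting.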

[2] = target: CCAAT/enhancer-binding protein beta (Homo sapiens) (UniProt P17676); experiment: ATG_C_EBP_CIS: Attagene CIS-FACTORIAL HepG2 Assay for human CCAAT/Enhancer Binding Protein (C/EBP) beta (AID 2282927); conditions: HepG2 Attagene cis-factorial transcription factor reporter; actives raise or lower the signal
Outline: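 Changes in reporter mRNA, rather than exogenous chimeric receptor activity, reflect native C/EBP signalling in transfected HepG2 cells dosed for 24 h; transcripts are detected by RT-PCR and capillary electrophoresis.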

[3] = ATG_CMV_CIS: Attagene CIS-FACTORIAL HepG2 Assay for human CMV (Internal Marker) (AID 2282928); conditions: HepG2 CMV promoter reporter, transcription factor profiling; actives raise or lower the signal;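 also: endpoint acts as a background internal control marker rather than a target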
Outline: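 Readout: fluorescent reporter cDNA fragments separated by capillary electrophoresis after RT-PCR and HpaI cut. Cells: HepG2 carrying transfected cis-promoter reporter constructs, dosed 24 h. Endpoint serves as background internal-marker control, fit bidirectionally versus DMSO.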

[4] = ATG_DR4_LXR_CIS: Attagene CIS-FACTORIAL HepG2 Assay for human Liver X Receptor (LXR), DR4 submotif (AID 2282929); conditions: HepG2 Attagene DR4 cis-reporter, mRNA transcription; actives raise or lower the signal
Outline: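 The endpoint is DR4-element-driven reporter transcripts after 24 h chemical exposure of transfected HepG2 cells. These were measured via RT-PCR and capillary electrophoresis, and gain or loss of signal was fitted relative to DMSO controls.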

[5] = target: Aryl hydrocarbon receptor (Homo sapiens) (UniProt P35869); experiment: ATG_Ahr_CIS: Attagene CIS-FACTORIAL HepG2 Assay for human Aryl Hydrocarbon Receptor (Ahr) (AID 2282930); conditions: HepG2 AhR cis-factorial reporter transcription; actives raise or lower the signal
Outline: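 HepG2, transient MRTU (cis) transfection, 24 h exposure. RNA → cDNA → PCR → 6-FAM primer extension → HpaI 2 h 37 C → CE. Fit: bidirectional, DMSO baseline.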

[6] = ATG_AP_1_CIS: Attagene CIS-FACTORIAL HepG2 Assay for human Activator Protein 1 (AP-1) (AID 2282931); conditions: HepG2 Attagene cis-factorial AP-1 reporter mRNA; actives raise or lower the signal
Outline: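 Readout is reporter transcript level from endogenous transcription factor activity, quantified by RT-PCR with fluorescent primer extension and capillary electrophoresis. Transiently transfected HepG2 cells, 24 h exposure. Curves fitted both directions versus DMSO.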

[7] = ATG_AP_2_CIS: Attagene CIS-FACTORIAL HepG2 Assay for human Activator Protein 2 (AP-2) (AID 2282932); conditions: HepG2 AP-2 cis-reporter, Attagene transcription factor profiling; actives raise or lower the signal
Outline: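 Endogenous transcription factor activity is reported through transfected multiplex reporter constructs in HepG2, after 24 h of compound exposure. Transcripts were quantified by RT-PCR and capillary electrophoresis of fluorescent fragments. Bidirectional fit against DMSO.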

[8] = ATG_BRE_CIS: Attagene CIS-FACTORIAL HepG2 Assay for human Bone Morphogenetic Protein (BMP) Response Element (BRE) (AID 2282933); conditions: HepG2 BMP response element reporter, Attagene transcription factor profiling; actives raise or lower the signal
Outline: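 Read-out: reporter mRNA induction quantified by RT-PCR and capillary electrophoresis after 24 h chemical exposure of transfected HepG2 cells. Endogenous factor activity on the BMP response element; gain or loss fitted against DMSO baseline.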

[9] = target: Retinoic acid receptor alpha (Homo sapiens) (UniProt P10276); experiment: ATG_DR5_RAR_CIS: Attagene CIS-FACTORIAL HepG2 Assay for human Retinoic Acid Receptor Alpha (RARE), DR5 submotif (AID 2282934); conditions: HepG2 Attagene cis-factorial RARE DR5 reporter, mRNA; actives raise or lower the signal
Outline: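 HepG2, transient cis-reporter transfection, 24 h exposure. mRNA readout: RT-PCR, FAM label, HpaI cut, capillary electrophoresis. DMSO baseline, gain/loss fitting.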

[10] = APR_HepG2_CellLoss_72hr: Apredica 72-hour HepG2 Assay for Cell Loss (AID 2282915); conditions: high-content imaging
Outline: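 Cell number comes from Hoechst 33342-labelled nuclei, imaged at 20x after 3.7% formaldehyde fixation. Dosing was 0.39–200 uM, ten concentrations in duplicate, 0.5% DMSO final, for 72 h. Bidirectional fit relative to DMSO baseline.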

[11] = APR_HepG2_P-H2AX_72hr: Apredica 72-hour HepG2 Assay for H2AX Phosphorylation (AID 2282916); conditions: imaging, actives raise or lower the signal;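 also: phospho-histone H2A.x immunostain intensity per cell marking DNA damage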
Outline: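 Phospho-histone H2A.x immunofluorescence, multiplexed with Hoechst and c-Jun, quantified by high-content imaging. Compounds applied to HepG2 for 72 h across ten concentrations (0.39–200 uM, 0.5% DMSO), in duplicate; DMSO baseline.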

[12] = APR_HepG2_MitoMembPot_72hr: Apredica 72-hour HepG2 Assay for Mitochondrial Membrane Potential (AID 2282917); conditions: imaging, actives raise or lower the signal
Outline: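 Membrane potential read by MitoTracker Red CMXRos (250 nM, 30 min, pre-fixation) fluorescence imaging of HepG2 after 72 hr exposure. Ten concentrations, 0.39–200 uM, duplicate wells, 0.5% DMSO; fitted in both directions against DMSO baseline.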

[13] = APR_HepG2_MitoticArrest_72hr: Apredica 72-hour HepG2 Assay for Mitotic Arrest (AID 2282918); conditions: high-content imaging, actives raise or lower the signal
Outline: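 Read-out is phospho-histone H3 immunofluorescence with Hoechst nuclear segmentation, imaged at 20x. Human HepG2 liver cells received ten concentrations (0.39–200 uM, final DMSO 0.5% v/v) for 72 hr before fixation. Gain or loss of signal was fitted relative to DMSO.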

[14] = APR_HepG2_MicrotubuleCSK_72hr: Apredica 72-hour HepG2 Assay for Microtubule CSK Stabilty (AID 2282919); conditions: HepG2 microtubule cytoskeleton, high-content imaging, actives raise or lower the signal
Outline: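 High-content imaging of alpha-tubulin staining in fixed HepG2 cells after 72 hr treatment with ten concentrations from 0.39 to 200 uM (0.5% DMSO). Fitting was bidirectional against DMSO; taxol served as positive control.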

[15] = APR_HepG2_P-H2AX_24hr: Apredica 24-hour HepG2 Assay for H2AX Phosphorylation (AID 2282920); conditions: high-content imaging, actives raise or lower the signal
Outline: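 HepG2, 24 hr, cpd 0.39–200 uM (10 conc, duplicate), DMSO 0.5% v/v final. Fix 3.7% formaldehyde, Triton X-100 permeabilize, anti-phospho-H2A.x 1:200 + Hoechst 2 ug/mL. Imaged, bidirectional fit vs DMSO.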

[16] = APR_HepG2_StressKinase_72hr: Apredica 72-hour HepG2 Assay for Stress Kinase (AID 2282921); conditions: HepG2 stress kinase (phospho-c-Jun) imaging, actives raise or lower the signal
Outline: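 Stress kinase signal is phospho-c-Jun immunofluorescence (1:500 primary, Cy3 secondary) in fixed, permeabilized human HepG2 cells imaged at 20x. Exposure lasted 72 hr over ten concentrations from 0.39 to 200 uM, 0.5% DMSO, in duplicate. Bidirectional fit versus DMSO.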

[17] = APR_HepG2_p53Act_72hr: Apredica 72-hour HepG2 Assay for p53 Activation (AID 2282923); conditions: high-content imaging, actives raise or lower the signal;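 also: average cellular p53 protein immunofluorescence intensity in HepG2 cells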
Outline: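 After 72 h with compound (ten points, 0.39 to 200 uM, final DMSO 0.5% v/v), fixed HepG2 cells were labelled with sheep anti-p53 and Hoechst 33342 and imaged; gain or loss versus DMSO scored.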

[18] = APR_HepG2_MitoMass_72hr: Apredica 72-hour HepG2 Assay for Mitochondrial Mass (AID 2282924); conditions: high-content imaging, actives raise or lower the signal;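 also: MitoTracker Red CMXRos stain intensity per cell imaged as mitochondrial mass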
Outline: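 Readout is imaged MitoTracker Red (250 nM, 30 min, pre-fixation) signal, fitted bidirectionally against DMSO baseline. Human HepG2 liver cells received compound 0.39–200 uM in duplicate for 72 hr, final DMSO 0.5%.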

[19] = APR_HepG2_NuclearSize_72hr: Apredica 72-hour HepG2 Assay for Nuclear Size (AID 2282925); conditions: high-content imaging, actives raise or lower the signal
Outline: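 Nuclear size was read by high-content imaging of Hoechst 33342 stain after formaldehyde fixation. Compounds ran 72 h on HepG2 at 0.39 to 200 uM, with final DMSO 0.5% v/v. Curves fitted both directions relative to DMSO control.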

Measured: AC50

Retinoic acid receptor alpha (Homo sapiens), sequence (P10276 whole entry, looked up): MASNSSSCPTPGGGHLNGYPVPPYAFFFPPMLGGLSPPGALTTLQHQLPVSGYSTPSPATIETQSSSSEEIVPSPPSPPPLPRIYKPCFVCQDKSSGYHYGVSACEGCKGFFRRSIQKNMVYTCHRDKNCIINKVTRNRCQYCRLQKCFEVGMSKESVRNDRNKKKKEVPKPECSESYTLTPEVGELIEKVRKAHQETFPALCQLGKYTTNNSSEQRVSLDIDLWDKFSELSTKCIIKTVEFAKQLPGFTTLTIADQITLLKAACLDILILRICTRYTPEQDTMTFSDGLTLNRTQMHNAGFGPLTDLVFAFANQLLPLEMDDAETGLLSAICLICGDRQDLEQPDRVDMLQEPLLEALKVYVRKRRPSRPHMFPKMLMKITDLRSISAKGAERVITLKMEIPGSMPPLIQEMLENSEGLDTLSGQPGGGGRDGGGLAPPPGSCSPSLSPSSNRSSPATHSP
CCAAT/enhancer-binding protein beta (Homo sapiens), sequence (P17676 whole entry, looked up): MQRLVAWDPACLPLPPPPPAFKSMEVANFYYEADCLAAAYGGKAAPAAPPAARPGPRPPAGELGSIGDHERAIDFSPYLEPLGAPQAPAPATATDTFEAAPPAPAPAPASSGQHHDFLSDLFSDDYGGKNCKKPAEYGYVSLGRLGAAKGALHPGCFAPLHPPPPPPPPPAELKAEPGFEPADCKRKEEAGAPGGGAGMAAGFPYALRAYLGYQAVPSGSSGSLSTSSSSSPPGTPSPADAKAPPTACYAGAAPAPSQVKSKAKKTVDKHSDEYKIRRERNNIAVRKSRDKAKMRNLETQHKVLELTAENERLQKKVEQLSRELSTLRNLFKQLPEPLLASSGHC
Aryl hydrocarbon receptor (Homo sapiens), sequence (P35869 whole entry, looked up): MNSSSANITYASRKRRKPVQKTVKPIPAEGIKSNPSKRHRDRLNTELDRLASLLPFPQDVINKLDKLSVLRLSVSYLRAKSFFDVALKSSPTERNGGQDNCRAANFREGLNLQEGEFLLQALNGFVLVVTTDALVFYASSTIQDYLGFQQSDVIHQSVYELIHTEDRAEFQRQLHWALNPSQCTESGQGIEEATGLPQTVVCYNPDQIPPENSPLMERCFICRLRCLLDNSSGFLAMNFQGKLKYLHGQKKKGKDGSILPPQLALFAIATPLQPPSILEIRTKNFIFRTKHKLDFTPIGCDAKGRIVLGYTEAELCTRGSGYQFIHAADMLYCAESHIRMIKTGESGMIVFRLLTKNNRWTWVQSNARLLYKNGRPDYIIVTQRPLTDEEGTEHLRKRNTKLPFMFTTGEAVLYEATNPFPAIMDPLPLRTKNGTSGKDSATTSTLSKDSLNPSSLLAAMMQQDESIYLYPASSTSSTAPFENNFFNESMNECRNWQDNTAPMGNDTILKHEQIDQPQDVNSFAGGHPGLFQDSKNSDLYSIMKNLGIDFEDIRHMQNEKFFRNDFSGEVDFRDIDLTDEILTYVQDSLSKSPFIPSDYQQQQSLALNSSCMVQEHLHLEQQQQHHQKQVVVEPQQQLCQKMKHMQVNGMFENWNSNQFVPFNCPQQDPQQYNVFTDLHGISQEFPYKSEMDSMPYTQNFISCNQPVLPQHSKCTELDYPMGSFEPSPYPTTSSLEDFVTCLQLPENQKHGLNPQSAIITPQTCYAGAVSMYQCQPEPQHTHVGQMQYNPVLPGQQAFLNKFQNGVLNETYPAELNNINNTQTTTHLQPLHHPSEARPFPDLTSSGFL

NCC(F)(F)C(F)(F)C(F)(F)C(F)(F)C(F)(F)C(F)(F)C(F)(F)F
inactive: [1] | [2] | [3] | [4] | [5] | [6] | [7] | [8] | [9]

c1ccc2c(c1)ccc1ccccc12
not listed: [1] | [7]
inactive: all other assays above

CC(C)(C)c1ccc(O)c(C(C)(C)C)c1
active: [10] 66 µM | [11] 36.5 µM | [15] 42.8 µM | [16] 56.6 µM | [17] 20.3 µM | [6] 15.9 µM
not listed: [7]
inactive: all other assays above

O=C(/C=C/c1ccc(O)cc1)CC(=O)/C=C/c1ccc(O)cc1
active: [11] 32.1 µM | [16] 27.1 µM | [18] 46.3 µM | [19] 49.4 µM | [3] 77.7 µM | [4] 18.9 µM | [6] 62 µM
not listed: [1] | [7]
inactive: all other assays above

CCCCCCCCCCCCCC[N+](C)(C)C
active: [3] 15.2 µM | [4] 16.6 µM | [6] 6.78 µM and 7.32 µM | [8] 13.1 µM and 4.06 µM
inactive: [1] | [2] | [3] | [4] | [5] | [7] | [9]

COc1cc(CCC(=O)CC(=O)CCc2ccc(O)c(OC)c2)ccc1O
active: [11] 96.6 µM | [13] 166 µM | [17] 145 µM
not listed: [1]
inactive: all other assays above

CCCCCCCCC(=O)O
not listed: [7]
inactive: all other assays above

CCCCCCCCCCCCCCCS(=O)(=O)Oc1ccccc1
inactive: all assays above

CCCCOCCO
not listed: [7]
inactive: all other assays above
